# Measured values from ChEMBL document CHEMBL1961873, “Compounds: GSK PKIS; Assays: Nanosyn kinase panel” (2012).
# Target: Protein kinase C gamma type (Homo sapiens) (UniProt P05129)
# Conditions: at 0.1 µM
# 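Also: values are mean percent inhibition of PKC gamma.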
row,Structure (SMILES),inhibition
1,CCCN1CCC=C(c2ccc(Nc3nc(Nc4ccccc4C(N)=O)c4cc[nH]c4n3)c(C)c2)C1,3.41%
2,CS(=O)(=O)CCNCc1nc(-c2ccc3ncnc(Nc4ccc(F)c(Cl)c4)c3c2)cs1,2.71%
3,COc1cc2c(cc1Nc1nc(N3CCc4ccccc43)c3cc[nH]c3n1)N(C(=O)CN(C)C)CC2,1.53%
4,COc1cc2ncn(-c3cc(OCc4ccccc4Cl)c(C(N)=O)s3)c2cc1OC,-0.07%
5,CS(=O)(=O)CCNCc1ccc(-c2ccc3ncnc(Nc4ccc(OCc5ccccc5)c(Cl)c4)c3c2)o1,1.29%
6,Nc1ncnc2occ(-c3ccc(NC(=O)Nc4cccc(C(F)(F)F)c4)cc3)c12,-0.58%
7,COc1ccc(-c2ccncc2)cc1C(N)=O,2.34%
8,Fc1cccc(COc2ccc(Nc3ncnc4cc(-c5ccc[nH]5)sc34)cc2Cl)c1,3.21%
9,CCn1c(-c2nonc2N)nc2c(N3CCCC3)nccc21,-1.48%
10,Cc1nn(C)c2cc(N(C)c3ccnc(Nc4cccc(S(N)(=O)=O)c4)n3)ccc12,4.1%
11,CC(=O)Nc1cccc(C#Cc2cncnc2Nc2ccc(OCc3cccc(F)c3)c(Cl)c2)n1,2.74%
12,Nc1nc(-c2ccc3c(c2)C(=Cc2cc(Br)c(O)c(Br)c2)C(=O)N3)cs1,-2.56%
13,CCN1CCC(CC(=O)Nc2n[nH]c3nc(-c4cccs4)c(Br)cc23)CC1,-1.57%
14,COc1ccc2cc(-c3c(-c4ccncc4)nc(-c4ccc([S+](C)[O-])cc4)n3C)ccc2c1 (centres undefined),1.09%
15,NS(=O)(=O)c1ccc(N/N=C2\C(=O)Nc3ccc(C(=O)NCCc4c[nH]cn4)cc32)cc1,0.92%
16,CS(=O)(=O)CCNCc1ccc(-c2ccc3ncnc(Nc4ccc(OCc5cccc(F)c5)c(C(F)(F)F)c4)c3c2)o1,1.87%
17,Nc1nc(-c2ccccn2)c(-c2ccc3ncccc3n2)s1,1.52%

row,Structure (SMILES),inhibition
1,c1cnn2ncc(-c3ccnc(Nc4ccc5c(c4)OCCO5)n3)c2c1,1.93%
2,Cc1ccc(C(=O)NC2CCCCC2)cc1-c1ccc(C(=O)NCC2CC2)cc1,3.68%
3,CS(=O)(=O)Nc1ccc(N/C=C2\C(=O)Nc3ccccc32)cc1,-3.28%
4,CC1=C(C(=O)Nc2ccc3[nH]ncc3c2)C(c2ccc3ccccc3c2)CC(=O)N1 (centres undefined),0.67%
5,CC1=C(C(=O)Nc2ccc3[nH]ncc3c2)C(c2ccc(Cl)c(Cl)c2)CC(=O)N1 (centres undefined),1.51%
6,COc1ccc(COc2ccc(Cc3cnc(N)nc3N)cc2OC)cc1,2.11%
7,NCc1ccc(-c2nc(-c3ccc(Cl)c(O)c3)c(-c3ccncc3)[nH]2)cc1,0.36%
8,COc1cc2ncn(-c3cc(O[C@@H](C)c4ccccc4Cl)c(C(N)=O)s3)c2cc1OC,3.01%
9,CCc1cccc(NC(=O)Nc2ccc(Oc3ccc4nc(NC(=O)OC)[nH]c4c3)cc2)c1,1.95%
10,CCn1c(-c2nonc2N)nc2cncc(C(=O)N3CCNCC3)c21,1.3%
11,O=C1Nc2ccc(C(=O)c3ccco3)cc2C1=Cc1cc(Cl)c(O)c(Cl)c1,1.31%
12,COc1ccc(-c2coc3ncnc(N)c23)cc1,0.83%
13,CCn1c(-c2nonc2N)nc2cncc(C(=O)N3CC[C@H](N)C3)c21,6.77%
14,Cc1cccc(-c2n[nH]cc2-c2ccc3ncccc3n2)n1,-0.61%
15,NS(=O)(=O)c1cccc(-c2ccc3c(NC(=O)C4CC4)n[nH]c3c2)c1,-1.53%
16,COC(=O)Nc1nc2cc(Oc3ccc(NC(=O)Nc4cccc(C(=O)O)c4)cc3)ccc2[nH]1,2.38%
17,CN1CCC(C(=O)Nc2n[nH]c3nnc(-c4ccccc4)cc23)CC1,2.25%
